Compound activity (PubChem)
In the library only some 2.3% were active in any assay of this set; here they are far more common.
UHRF1 MBD2 ctr – UHRF1 methylated DNA binding inhibitors, primary screen, counter-screen for MBD2 inhibitor project, biochemical, TR-FRET, human UHRF1, single concentration. E3 ubiquitin-protein ligase UHRF1 (Homo sapiens), Q96T88. UHRF1 binding to methylated oligo. inhibition, % at 4.4 µM. 0.75% of 370,000 active; in the data active means inhibition above about 21%;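 further: UHRF1 SRA domain binding a hemimethylated CpG hairpin DNA probe; 0% = median of test compound wells and 100% = reference inhibitor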
LEDGF integ inh – blockers of LEDGF/p75-dependent integrase strand transfer – biochemical, TR-FRET, high throughput, primary screen; 0.64% of 370,000 active; TR-FRET IN-LEDGF/p75 DNA integration, Eu/Cy5; inhibition, % at 3.7 µM;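 active means inhibition above the screen-wide mean plus 3 SD, cut at about 13% in these data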;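 further: signal is the Cy5 over europium emission ratio at 671 and 618 nm; 0% = plate median of compound wells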
MBD2 inh – inhibitors of MBD2 binding to methylated DNA, primary screen, biochemical, TR-FRET, DNA-binding domain, human | Methyl-CpG-binding domain protein 2 (Homo sapiens), Q9UBB5 | MBD2 binding to methylated oligonucleotide | inhibition, % at 4.4 µM | 0.31% of 370,000 active | AID 686964, 2013; in the data active means inhibition above about 13%
Target sequence (Q9UBB5 whole entry, looked up, the tested form may be a part): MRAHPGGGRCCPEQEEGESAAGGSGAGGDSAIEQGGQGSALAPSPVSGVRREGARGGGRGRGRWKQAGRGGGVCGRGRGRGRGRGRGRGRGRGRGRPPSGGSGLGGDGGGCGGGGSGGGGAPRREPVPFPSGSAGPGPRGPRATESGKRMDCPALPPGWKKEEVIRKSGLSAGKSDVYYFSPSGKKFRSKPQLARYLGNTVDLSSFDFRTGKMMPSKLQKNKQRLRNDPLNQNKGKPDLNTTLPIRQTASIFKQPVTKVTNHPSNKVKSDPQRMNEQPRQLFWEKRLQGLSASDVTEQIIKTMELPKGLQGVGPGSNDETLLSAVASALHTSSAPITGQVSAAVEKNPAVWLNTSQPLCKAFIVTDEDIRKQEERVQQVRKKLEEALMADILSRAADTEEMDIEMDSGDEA
PLCg1 inh – PLC-gamma1 enzyme inhibitors, primary screen, biochemical, fluorescence, purified enzyme | 1-phosphatidylinositol 4,5-bisphosphate phosphodiesterase gamma-1 (Homo sapiens), P19174 | fluorogenic substrate | inhibition, % at 12.2 µM | 0.84% of 370,000 active | AID 720700, 2013; in the data active means inhibition above about 9.5%
PLCb3 inh – human PLC-beta3 inhibitors, primary screen, biochemical, fluorescence; 1-phosphatidylinositol 4,5-bisphosphate phosphodiesterase beta-3 (Homo sapiens), Q01970; Purified PLC-beta3, fluorogenic substrate; inhibition, % at 12.2 µM; 0.18% of 370,000 active; AID 720704, 2013;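 further: 0% = median of compound wells on plate and 100% = full blocker control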
PLCgamma1 ctr – PLC-gamma1 enzyme inhibitors, counter-screen for PLC-beta3 inhibitor project, biochemical, fluorescence. shares compounds with PLCg1 inh. purified PLC-gamma1, fluorogenic substrate. inhibition, % at 12.3 µM. 3.1% of 3,300 active. AID 743258, 2014; in the data active means inhibition above about 9.5%
PLCb3 confirm – PLC-beta3 inhibitor confirmation, biochemical, fluorescence, purified enzyme; fluorogenic substrate fluorescence; AID 743261, 2014; 1% of 3,300 active; shares compounds with PLCg1 inh; inhibition, % at 12.3 µM
* = called active by the depositor; nt = no result given. Unless noted, no stated cut-off is given here; in the data, active means inhibition above about 11%; inactive means the rest.

SMILES	UHRF1 MBD2 ctr	LEDGF integ inh	MBD2 inh	PLCg1 inh	PLCb3 inh	PLCgamma1 ctr	PLCb3 confirm
COc1ccc(C(=O)COC(=O)[C@H](C)Nc2ccc(C(F)(F)F)cc2[N+](=O)[O-])cc1	6.8	-1.2	-3.4	11.5*	6.3	-0.8	-2.9
CN(C)S(=O)(=O)c1ccc(C(=O)Nc2nnc(Cc3ccccc3)s2)cc1	1.6	0.9	-2.9	8.9	11.3*	-4.0	-13.0
CC(C)=CCN1CCN(Cc2cccc3nonc23)CC1CCO (centres undefined)	2.0	3.9	1.8	-0.1	-0.2	nt	nt
C=C(C)[C@@H]1CC[C@]2(C(=O)O)CC[C@]3(C)C(CCC4[C@@]5(C)CC[C@H](O)C(C)(C)C5CC[C@]43C)C12 (some centres undefined)	1.0	3.7	0.7	9.5*	7.2	-3.1	-1.3
Cc1cc(/C=C2\SC(=O)NC2=O)c(C)n1-c1ccc(N2CCOCC2)cc1	-1.3	-1.9	-1.6	-7.8	-17.8	nt	nt
Cc1c(NC(=S)N/N=C/C=C/c2ccc([N+](=O)[O-])cc2)c(=O)n(-c2ccccc2)n1C	2.6	4.2	-10.2	12.1*	3.5	11.0*	5.0
CC(C)(C)OC(=O)NCCCC[C@H](NC(=O)c1[nH]cnc1C(=O)N[C@@H](Cc1ccccc1)C(=O)OCc1ccccc1)C(=O)OC(C)(C)C	2.3	-0.5	-1.4	10.0*	9.7	-3.9	-7.2
C/C(CC(=O)Nc1ccccc1C)=N\NC(=O)Cc1csc(N)n1	-7.8	7.7	-2.8	9.9*	5.1	-6.0	-2.1
Fc1ccccc1N1CCN(CC2CC3C=CC2C3)CC1 (centres undefined)	1.9	4.6	-1.1	12.4*	10.8*	-2.6	-0.5
Cn1c(=O)c2cc(S(=O)(=O)NC(Cc3ccccc3)C(=O)NCc3ccco3)ccc2n(C)c1=O (centres undefined)	-1.2	1.6	3.3	74.8*	1.9	-5.8	-2.1
Cn1c(=O)c2cc(S(=O)(=O)N3CCN(Cc4ccccc4)CC3)ccc2n(C)c1=O	1.0	0.2	0.4	0.7	1.2	nt	nt
CNC(=O)C(=O)Nc1c(C)cc(C)cc1C	4.2	-1.5	3.4	6.7	12.3*	-7.3	-5.5
C[C@H](NC(=O)c1ccc(Br)cc1)C(=O)NCc1ccc(S(N)(=O)=O)cc1	0.7	0.3	-1.8	9.6*	5.6	-1.5	-3.2
C(=NOCc1ccccc1)c1ccccn1	-0.4	3.1	-8.1	1.3	12.5*	-1.0	-3.5
Cc1ccc(Nc2ncnc(N)n2)cc1C	-2.7	-0.6	-0.6	10.2*	5.5	-6.3	0.8
CN(C)c1ccc(C=c2c3ccccc3n3c2cc(-c2ccc(Cl)cc2)[n+]3C)cc1	18.9	4.3	4.5	-73.3	-100.1	nt	nt
CCCNC(=O)C1(O)c2cc(Br)ccc2NC(=O)N1c1ccc(Cl)cc1 (centres undefined)	1.4	-1.2	2.1	1.1	-3.2	nt	nt
COC(=O)c1ccc(NC(=S)NC2CC3CCC2C3)cc1 (centres undefined)	-5.5	0.6	-5.0	9.6*	5.5	4.1	3.8
Cc1csc(NC(=O)c2ccc(COc3cccc(F)c3)o2)n1	2.4	-0.4	-0.5	-8.2	-23.6	nt	nt
Cc1[nH][nH]c(=O)c1C(c1ccc(-c2ccc(F)cc2)o1)c1c(C)[nH][nH]c1=O	13.2	25.5*	-5.5	10.6*	3.3	-5.3	-1.3
CSc1nnc(-c2ccccc2)n1N	-0.9	-1.7	-2.9	-0.8	-0.5	nt	nt
C=CC[C@H](CC(=O)N(CCO)Cc1ccccc1)C(=O)N[C@@H](COC(=O)[C@@H](CC=C)CC(=O)OC(C)(C)C)Cc1c[nH]c2ccccc12	1.1	0.1	-0.4	5.5	12.4*	-9.8	-3.0
O=C(N/N=C/c1ccccn1)c1ccccc1	-1.0	-1.0	3.0	10.6*	4.5	-11.3	-6.5
Cc1ccc(CN2CCCCC(NC(=O)c3ccccc3C)C2=O)cc1 (centres undefined)	0.2	-3.0	2.3	-3.0	-1.0	nt	nt
C=CCC[C@@H](Cc1ccc(F)cc1)C(=O)OC[C@H](Cc1c[nH]c2ccccc12)NC(=O)[C@@H](CC=C)CC(=O)N[C@@H](CO)Cc1ccccc1	4.2	-0.9	3.6	10.1*	6.2	-6.5	-3.7
SMILES	UHRF1 MBD2 ctr	LEDGF integ inh	MBD2 inh	PLCg1 inh	PLCb3 inh	PLCgamma1 ctr	PLCb3 confirm
CCOc1ccc(-n2c(SCC(=O)Nc3ccc(S(=O)(=O)Nc4cc(C)nc(C)n4)cc3)nnc2-c2cccc(C)c2)cc1	0.3	1.5	-3.9	1.9	3.1	nt	nt
CCCC(=O)Nc1ccc(N2CCN(C(=O)c3cc4ccccc4o3)CC2)cc1	-0.3	2.4	-0.2	11.3*	1.7	-6.0	-0.8
CC[C@@H]1/C(=C/c2ccccc2)N2C(=O)C[C@@H](c3ccccc3)N=C2N1Cc1ccc(OC)cc1OC	-0.6	-2.2	-1.7	-2.4	-1.7	nt	nt
O=C(OCC#CCSc1nnc(-c2ccc(F)cc2)o1)c1ccc(F)cc1	4.4	6.0	1.6	10.5*	6.3	-8.4	-6.3
O=C1c2ccccc2C(=O)N1Cc1cccnc1	nt	3.8	-2.9	12.4*	4.9	-5.2	0.0
COc1ccc(C(=O)C2CCN(c3ncnc4sccc34)CC2)cc1	0.2	-2.0	4.3	0.5	-4.2	nt	nt
O=S(=O)(Nc1ccc(Br)cc1)c1cccc2cccnc12	1.8	-0.1	1.6	2.5	-1.0	nt	nt
Cc1cccc(NC(=O)C2CCCN2S(=O)(=O)c2cccc3cccnc23)c1C (centres undefined)	0.4	0.8	-0.3	0.5	0.6	nt	nt
O=[N+]([O-])c1cc([N+](=O)[O-])c(Oc2cccnc2Br)cc1NN1CCCCC1	0.9	0.2	-0.4	10.9*	10.3	5.2	4.5
Cc1ccc(CNCC(O)(c2ccccc2)c2ccccc2)cc1	0.4	6.9	-0.3	10.2*	1.1	1.6	0.8
CC(=O)N1CCSc2ccc(S(=O)(=O)NCCc3cccc(C)c3)cc21	1.4	0.9	-0.5	16.1*	-3.2	-1.2	-1.5
COCc1c(C(=O)OCC(=O)c2c(N)n(CC(C)C)c(=O)n(C)c2=O)oc2ccccc12	-2.0	-3.2	1.1	2.3	0.9	nt	nt
